# Source: ChEMBL document CHEMBL1157539, “Thousands of chemical starting points for antimalarial lead identification” (Nature, 2010)
# Legend:
# Format in all cases: functional
# [1] = test system: Plasmodium falciparum; test: GSK_TCMDC: Inhibition of Plasmodium falciparum 3D7 in whole red blood cells, using parasite LDH activity as an index of growth. Test compounds present at 2uM
# [2] = test system: Plasmodium falciparum; test: GSK_TCMDC: Inhibition of Plasmodium falciparum Dd2 in whole red blood cells, using parasite LDH activity as an index of growth. Test compounds present at 2uM
# [3] = test system: HepG2; test: GSK_TCMDC: Percent inhibition of human HepG2 cell line. Test compounds present at 10uM.
compound,measurement,setting,value
COC(=O)c1ccc2[nH]cc(C3CCN(CCC4CCN(C(=O)/C=C/c5ccc(Cl)c(Cl)c5)CC4)CC3)c2c1,Inhibition,[1],97%
same,Inhibition,[2],59%
same,Inhibition,[3],24%
Cc1cc(C(=O)Nc2ccc3c(c2)CCN3C2CCN(Cc3cccc(F)c3F)C2)no1 (stereo unspecified),Inhibition,[1],95%
same,Inhibition,[2],94%
same,Inhibition,[3],0%
O=C(O)C(F)(F)F.O=S(=O)(NCCN1CCCC1)c1cccc(-c2ccc(CNC3Cc4ccccc4C3)cc2)c1,Inhibition,[1],99%
same,Inhibition,[2],74%
same,Inhibition,[3],79%
COc1ccc(CNCCCCCNCc2ccc(Cl)c(Cl)c2)cc1Cl,Inhibition,[1],98%
same,Inhibition,[2],43%
same,Inhibition,[3],42%
CC(C)NCc1cccc(-c2ccc(-c3nc4cc(C(F)(F)F)ccc4[nH]3)cc2)c1.O=C(O)C(F)(F)F,Inhibition,[1],99%
same,Inhibition,[2],96%
same,Inhibition,[3],7%
CCN1CCC(N(Cc2ccc(-c3ccc(C(F)(F)F)cc3)cc2)C(=O)Cn2c(CCc3cccc(F)c3F)nc(=O)c3ccccc32)CC1.O=C(O)C(O)C(O)C(=O)O,Inhibition,[1],95%
same,Inhibition,[2],95%
same,Inhibition,[3],99%
COc1ccc2[nH]cc(C3CCN(CCCCNC(=O)c4ccc(NC(=O)c5ccc(Cl)cc5)cc4)CC3)c2c1,Inhibition,[1],98%
same,Inhibition,[2],16%
same,Inhibition,[3],17%
Cc1ccc(Oc2ccc(NC(=O)CNc3ccccc3N3CCCC3=O)cc2)cc1,Inhibition,[1],98%
same,Inhibition,[2],97%
same,Inhibition,[3],14%
COc1cc(CNC[C@@H](O)[C@H](Cc2ccccc2)NC(=O)c2cc(OC(C)C)cc(N3CCCS3(=O)=O)c2)cc(OC)c1.Cl,Inhibition,[1],97%
same,Inhibition,[2],72%
same,Inhibition,[3],0%
C[C@@H](Oc1cc(-n2cnc3cc(SCCN4CCN(C)CC4)ccc32)sc1C(N)=O)c1ccccc1Cl,Inhibition,[1],90%
same,Inhibition,[2],65%
same,Inhibition,[3],46%
COC(=O)c1cc(NC(=O)Nc2ccc(Cn3ncc(N4CCCNCC4)c(Cl)c3=O)cc2)cc(C(=O)OC)c1.O=C(O)C(F)(F)F,Inhibition,[1],96%
same,Inhibition,[2],90%
same,Inhibition,[3],0%
O=C(/C=C/c1ccc(C(F)(F)F)cc1)NCCCCCN1CCN(C(=O)Nc2ccc(Cl)cc2)CC1,Inhibition,[1],88%
same,Inhibition,[2],0%
same,Inhibition,[3],37%
c1ccc(CN2CCc3cc4nccc(N5CCNCC5)c4cc32)cc1,Inhibition,[1],100%
same,Inhibition,[2],99%
same,Inhibition,[3],9%
Br.CC1(C)NC(N)=NC(=N)N1OCCOc1ccc(Cc2ccccc2)cc1,Inhibition,[1],94%
same,Inhibition,[2],26%
same,Inhibition,[3],62%
CCc1cn2c3c(cc(C(=O)N[C@@H](Cc4cc(F)cc(F)c4)[C@H](O)CNC4CCOCC4)cc13)N(C)S(=O)(=O)CC2.O=CO,Inhibition,[1],98%
same,Inhibition,[2],98%
same,Inhibition,[3],1%
Cn1cncc1C(=O)Nc1ccc(-c2ccc(-c3nc4cc(C(F)(F)F)ccc4[nH]3)cc2)cc1,Inhibition,[1],100%
same,Inhibition,[2],33%
same,Inhibition,[3],24%
NC1CCCN(Cc2cccc(-c3ccc(-c4nc5ccccc5[nH]4)cc3)c2)C1.O=C(O)C(F)(F)F (stereo unspecified),Inhibition,[1],100%
same,Inhibition,[2],73%
same,Inhibition,[3],25%
CCc1c(C(=O)NC2CCC(N3CCC(c4ccccc4OC)CC3)CC2)[nH]c2ccc(OC)cc12 (stereo unspecified),Inhibition,[1],100%
same,Inhibition,[2],99%
same,Inhibition,[3],43%
COc1ccc(CNC2Cc3ccccc3C2)cc1-c1cccc(S(=O)(=O)NCCN2CCCC2)c1.O=C(O)C(F)(F)F,Inhibition,[1],98%
same,Inhibition,[2],61%
same,Inhibition,[3],48%
Nc1nc(N)c2cc(C#Cc3ccc(-c4ccccc4)cc3)ccc2n1,Inhibition,[1],94%
same,Inhibition,[2],3%
same,Inhibition,[3],20%
COc1ccc(CCNCCCCCCNCCCc2ccc(Cl)cc2)cc1OC.Cl,Inhibition,[1],96%
same,Inhibition,[2],2%
same,Inhibition,[3],36%
CC(C)c1sc(N2CCCCC2)nc1C(=O)Nc1ccc(F)cc1C(F)(F)F.O=C(O)C(F)(F)F,Inhibition,[1],100%
same,Inhibition,[2],98%
same,Inhibition,[3],0%
Nc1nc(N)c2c(ccc3c2ccn3Cc2ccc(-c3ccccc3)cc2)n1,Inhibition,[1],98%
same,Inhibition,[2],93%
same,Inhibition,[3],100%
Cc1[nH]c(C)c(-c2ccc(CCc3ccc(N)cc3)cc2)c(=O)c1Cl,Inhibition,[1],97%
same,Inhibition,[2],97%
same,Inhibition,[3],2%
CC1(C)N=C(N)N=C(N)N1c1ccc(Oc2ccccc2)cc1.Cl,Inhibition,[1],98%
same,Inhibition,[2],3%
same,Inhibition,[3],13%
CN1CCCC1CCNC(=O)[C@H](CC1CCCCC1)NC(=O)c1ccc(O)c(-c2ccc(Cl)c(Cl)c2)c1 (stereo partly specified),Inhibition,[1],98%
same,Inhibition,[2],35%
same,Inhibition,[3],0%
COc1ccc(-c2ccc(CNC(=O)c3cccc(C#N)c3)c(F)c2)cc1CN1CCCN(C)CC1.O=C(O)C(F)(F)F,Inhibition,[1],99%
same,Inhibition,[2],30%
same,Inhibition,[3],8%
